Among all 39,000 compounds or so, about 1,500 (3.8%) were called active. The list comes from a sample in which actives are over-represented; it also holds similar structures and randomly drawn compounds.

This assay has as its system HSkMC (human skeletal muscle cells). In words: cytotoxicity call (relative viability < 0.9). The conditions noted are these: 10 µM.
In the case of `CC(C)NC(=O)N(C)C[C@H]1Oc2c(NC(=O)C3CCOCC3)cccc2C(=O)N([C@@H](C)CO)C[C@H]1C`, the cytotoxicity call was “inactive”.

On to `C[C@@H]1CN([C@@H](C)CO)C(=O)c2cc(NC(=O)Nc3cccc4ccccc34)ccc2O[C@@H](C)CCCCO[C@H]1CN(C)Cc1ccc2c(c1)OCO2`, for which the cytotoxicity call was “active”.

Consider `C[C@@H]1CN([C@H](C)CO)C(=O)c2cc(NC(=O)Nc3ccc(C(F)(F)F)cc3)ccc2O[C@@H]1CN(C)CC1CCCCC1`, for which the cytotoxicity call is “active”.

For `C[C@@H]1CN([C@H](C)CO)C(=O)Cc2cc(NC(=O)C3CCCCC3)ccc2O[C@H]1CN(C)Cc1ccc(Cl)c(Cl)c1`, the cytotoxicity call is “inactive”.

With `C[C@@H]1CN([C@@H](C)CO)C(=O)c2cccc(NC(=O)Nc3ccc4c(c3)OCO4)c2O[C@@H]1CN(C)Cc1ccc(Cl)c(Cl)c1`, the cytotoxicity call was “inactive”. Under `C[C@H](CO)N1C[C@H](C)[C@H](CN(C)S(C)(=O)=O)Oc2ccc(NC(=O)Nc3ccc4c(c3)OCO4)cc2CC1=O` stands “inactive”; under `O=C(C[C@@H]1CC[C@H]2[C@@H](COC[C@@H](O)CN2S(=O)(=O)c2ccc(Oc3ccccc3)cc2)O1)NCCN1CCCCC1`, “inactive”. Under `CCCCCCO[C@H](C)c1c(c/2[nH]c1/C=C/1\N=C(/C=C/3\NC4=C(CC(=O)C4=C3C)C3=N/C(=C2)[C@@H](C)[C@@H]3CCC(=O)O)C(=C1C)CC)C` stands “active”; under `C[C@H]1CN([C@@H](C)CO)C(=O)Cc2cc(NS(=O)(=O)c3ccccc3)ccc2O[C@H]1CN(C)Cc1ccc(Oc2ccccc2)cc1`, “inactive”. With `O=C1O[C@H](c2ccccc2)[C@H](c2ccccc2)N2[C@H]1[C@@H](C(=O)NC[C@@H](O)c1ccccc1)[C@]1(C(=O)Nc3ccc(C#CC4(O)CCCCCC4)cc31)[C@H]2c1ccccc1OCCO`, the cytotoxicity call is “inactive”.

On to `C[C@@H]1CN([C@H](C)CO)S(=O)(=O)c2ccc(C#CC3CC3)cc2O[C@H]1CN(C)Cc1ccc(F)cc1`, for which the cytotoxicity call was “active”. Under `CCn1nnc2c1CCN(S(=O)(=O)c1cn(C)cn1)[C@@H]2COC` stands “inactive”; under `CN(C)CCN1CC2(CCN(C(=O)c3cnccn3)CC2)OCC1=O`, “inactive”; under `O=C(NC1CCN(CCCCC2(C(=O)NCC(F)(F)F)c3ccccc3-c3ccccc32)CC1)c1ccccc1-c1ccc(C(F)(F)F)cc1`, “active”. For `C=CCC[C@@H](Cc1ccc(F)cc1)C(=O)OC[C@@H](Cc1ccccc1)NC(=O)[C@H](CC=C)CC(=O)N(CCO)Cc1ccccc1`, the cytotoxicity call was “inactive”.

As for `COc1ccc([Si](C)(C)[C@@H]2[C@@H](CCO)O[C@]3(C(=O)N(Cc4ccc(N5C(=O)c6ccccc6Oc6ccccc65)cc4)c4ccccc43)[C@H]2C)cc1`, the cytotoxicity call was “inactive”. Consider `Cn1cnc(S(=O)(=O)N2C[C@@H](O)COC[C@@H]3O[C@H](CC(=O)NCc4cccc(F)c4)CC[C@H]32)c1`, for which the cytotoxicity call is “inactive”. In the case of `C[C@@H]1CN([C@@H](C)CO)C(=O)c2cc(C#Cc3ccccc3F)cnc2O[C@@H]1CN(C)C(=O)Cc1cccnc1`, the cytotoxicity call is “inactive”.

On to `C[C@H](CO)N1C[C@H](C)[C@@H](CN(C)S(=O)(=O)c2ccc(Cl)cc2)Oc2ccc(NC(=O)CCN3CCOCC3)cc2C1=O`, for which the cytotoxicity call was “inactive”. On to `C[C@H](CO)N1C[C@H](C)[C@H](CN(C)S(=O)(=O)c2ccc(Cl)cc2)Oc2ccc(NC(=O)Nc3ccc(C(F)(F)F)cc3)cc2CC1=O`, for which the cytotoxicity call was “active”.

With `C[C@H](CO)N1C[C@H](C)[C@H](CN(C)Cc2ccc(C(F)(F)F)cc2)OCc2ccccc2-c2c(n(C)c3ccccc23)C1=O`, the cytotoxicity call was “inactive”.

As to `C[C@H]1CCCCO[C@@H](CN(C)C(=O)Nc2ccc3c(c2)OCO3)[C@@H](C)CN([C@@H](C)CO)C(=O)c2cc(NC(=O)c3ccncc3)ccc2O1`, the cytotoxicity call is “inactive”. As to `C[C@@H]1CCCCO[C@@H](CN(C)C(=O)Nc2ccccc2)[C@@H](C)CN([C@H](C)CO)C(=O)c2cc(NS(=O)(=O)c3ccccc3)ccc2O1`, the cytotoxicity call was “inactive”. As to `COc1ccc2c3c([nH]c2c1)[C@@H](CO)N(CC1CCCCC1)C[C@]13CCN(CC1)C(=O)Nc1cccc(c1)F`, the cytotoxicity call is “active”. To `Cc1noc(C)c1S(=O)(=O)N(C)C[C@H]1Oc2ccc(NC(=O)C3CCCCC3)cc2CC(=O)N([C@H](C)CO)C[C@@H]1C` belongs “inactive”; to `Cc1ccc(S(=O)(=O)Nc2ccc3c(c2)C(=O)N([C@@H](C)CO)C[C@@H](C)[C@@H](CN(C)Cc2ccc(Oc4ccccc4)cc2)O3)cc1`, “active”. To `Cc1ccc(S(=O)(=O)N[C@@H](Cc2ccccc2)C(=O)NCCCn2cc(C(=O)NO)nn2)cc1` belongs “inactive”; to `COc1cccc(S(=O)(=O)N(C)C[C@@H]2Oc3c(NC(=O)Nc4cccc5ccccc45)cccc3C(=O)N([C@@H](C)CO)C[C@H]2C)c1`, “inactive”; to `C[C@H](CO)N1C[C@H](C)[C@@H](CN(C)Cc2ccc(C(F)(F)F)cc2)Oc2ccc(NC(=O)Cn3cnnn3)cc2CC1=O`, “inactive”.

For `COc1cc(/C=C/C(=O)N2CCC=CC2=O)cc(OC)c1OC(=O)CCCCCCCCCCC(=O)Oc1c(OC)cc(/C=C/C(=O)N2CCC=CC2=O)cc1OC`, the cytotoxicity call is “inactive”. To `COc1ccc2c3c([nH]c2c1)[C@@H](CO)N(C[C@]13CN(Cc2cc(on2)-c2ccccc2)C1)C(=O)Nc1ccc(cc1)F` belongs “inactive”. Under `C[C@H]1CN([C@@H](C)CO)C(=O)CCCn2nncc2CO[C@H]1CN(C)C(=O)c1cc(-c2ccccc2)on1` stands “inactive”; under `COc1cc(C(=O)OCCN2CCN(CCOC(=O)c3cc(OC)c(OC)c(OC)c3)CC2)cc(OC)c1OC`, “inactive”. Under `COc1ccc(C[C@H](N)C(=O)N[C@H]2[C@@H](O)[C@@H](n3cnc4c(N(C)C)ncnc43)O[C@@H]2CO)cc1` stands “active”. On to `COc1ccc(S(=O)(=O)N(C)C[C@@H]2OCCCC[C@@H](C)Oc3ccc(NS(=O)(=O)c4cn(C)cn4)cc3C(=O)N([C@@H](C)CO)C[C@H]2C)cc1`, for which the cytotoxicity call was “inactive”. Consider `O=C1NCCCc2occc21`, for which the cytotoxicity call was “inactive”. Under `Cc1noc(C)c1S(=O)(=O)N(C)C[C@@H]1Oc2ccc(NC(=O)Nc3ccccc3)cc2CC(=O)N([C@@H](C)CO)C[C@@H]1C` stands “inactive”; under `COc1ccc(C#Cc2cnc3c(c2)C(=O)N([C@H](C)CO)C[C@@H](C)[C@@H](CN(C)C(=O)CC2CC2)O3)cc1`, “inactive”; under `COc1ccc(C#Cc2cnc3c(c2)C(=O)N([C@H](C)CO)C[C@H](C)[C@@H](CN(C)C(=O)CC2CC2)O3)cc1`, “inactive”. For the compound `C[C@@H]1CN([C@H](C)CO)C(=O)c2cc(NC(=O)CCCN(C)C)ccc2O[C@@H]1CN(C)C(=O)NC1CCCCC1`, the cytotoxicity call was “inactive”. Under `COc1ccc(S(=O)(=O)Nc2ccc3c(c2)C(=O)N([C@@H](C)CO)C[C@@H](C)[C@H](CN(C)Cc2ccc(Cl)c(Cl)c2)O3)cc1` stands “inactive”; under `C[C@H]1CN([C@@H](C)CO)C(=O)Cc2cc(NC(=O)Cc3ccccc3)ccc2O[C@@H]1CN(C)S(=O)(=O)c1cn(C)cn1`, “inactive”; under `C[C@H]1CCCCO[C@@H](CN(C)Cc2ccc(C(F)(F)F)cc2)[C@@H](C)CN([C@@H](C)CO)C(=O)c2cc(NC(=O)Nc3ccccc3)ccc2O1`, “active”.

These data come from the antibiotic and cytotoxicity screens of Wong et al. (2023).
